Screens deposited in PubChem by National Center for Advancing Translational Sciences (NCATS).
The list is not random: actives were taken first. Their share in the collection is about 6.6%.
KB-V1 cytotox – kills drug-selected multidrug resistant KB-V1 cells. KB-V1 MDR cells viability, CellTiter-Glo, 72 h. Potency, µM (doses to about 46.1 µM), hits mostly cytotoxic. 3.4% of 400,000 active. AID 1347076; further: on the % scale 0 is the no-effect control and ±100 the full control effect; nearly all actives have a fitted effect of over 60% in size
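Cells of the MDR subline KB-V1 are plated, dosed with compound at multiple concentrations, and incubated 72 h at 37 degrees C; CellTiter-Glo is then added and luminescence read after 10 min.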
MCF10A rereplic – induces DNA re-replication in MCF 10a normal breast cells; 2.9% of 350,000 active; Potency, µM (highest dose often 46.1 µM), for inactives: at the top dose activity, positive = re-replication, usual class: activators; AID 624296; MCF 10A DNA re-replication, Hoechst nuclear intensity, 48 h; further: % of control where 0% means no effect; nearly all actives have a fitted effect of over 50% in size
TSG101-PTAP inh – blocks PTAP/TSG101 interaction to inhibit HIV-1 budding; Potency, µM (highest dose often 115 µM), for the others: at the highest dose activity change, negative = inhibition, actives largely listed as inhibitors; Fluorescence polarization, FITC-PTAP peptide / Tsg101 binding; Q99816; 340,000 tested, under 10 active; active means well fitted inhibition curve with a large enough effect in the main read-out, with a control signal flat, not every such curve was filed as active; inconclusive means small, poorly fitted or top-dose-only effect, or effect the other way, or a change in a side signal; inactive means no such curve, though single readings can be large or run the other way; further: % of control where 0% means no effect
Target sequence (Q99816 whole entry, looked up): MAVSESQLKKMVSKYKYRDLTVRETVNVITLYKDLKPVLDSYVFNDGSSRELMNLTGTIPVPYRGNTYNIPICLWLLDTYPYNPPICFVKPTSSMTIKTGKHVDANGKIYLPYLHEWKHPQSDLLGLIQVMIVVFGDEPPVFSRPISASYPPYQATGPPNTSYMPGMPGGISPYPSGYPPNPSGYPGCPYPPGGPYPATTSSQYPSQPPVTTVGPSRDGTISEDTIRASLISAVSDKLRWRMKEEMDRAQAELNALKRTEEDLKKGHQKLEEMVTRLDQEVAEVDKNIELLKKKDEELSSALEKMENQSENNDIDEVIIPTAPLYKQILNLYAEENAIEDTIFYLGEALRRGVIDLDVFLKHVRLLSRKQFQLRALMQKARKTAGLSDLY
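Fluorescence anisotropy tracks displacement of a FITC-tagged PTAP peptide (50 nM) from the Tsg101 binding domain (10 uM), following a 20 min room-temperature incubation at pH 7.5.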
RGS4 inhibitor – human RGS4 inhibition; P49798; Transcreener GDP fluorescence polarization, RGS4-accelerated GTP hydrolysis; Potency, µM (series often up to 114 µM), inactives show at the highest dose activity change, negative = inhibition, usual class: inhibitors; 0.039% of 390,000 active; AID 504845; further: on the % scale 0 is the no-effect control and ±100 the full control effect; nearly all actives have a fitted effect of over 75% in size
Target sequence (P49798 whole entry, looked up): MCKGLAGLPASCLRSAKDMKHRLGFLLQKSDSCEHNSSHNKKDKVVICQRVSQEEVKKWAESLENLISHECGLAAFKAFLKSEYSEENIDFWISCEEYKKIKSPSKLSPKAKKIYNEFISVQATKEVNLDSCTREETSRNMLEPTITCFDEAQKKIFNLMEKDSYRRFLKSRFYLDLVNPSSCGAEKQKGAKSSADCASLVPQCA
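MLSMR compounds (23 nl, pin-transferred) preincubated 10 min at room temperature with a 500nM (2x) first reagent, then RGS4 at 900nM (2x) plus Transcreener GDP mix added; fluorescence polarization (620/688 nm) read before and after 90 min at 30 °C.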
SW480 rerep – inducers of DNA re-replication in SW480 colon cancer cells; SW480 DNA re-replication, Hoechst DNA content imaging, 48 h; Potency, µM (highest dose often 46.1 µM), for the others: at the highest dose re-replication activation, actives largely listed as activators; 1.8% of 340,000 active; further: % of control where 0% means no effect; nearly all actives have a fitted effect of over 55% in size
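Image-based DNA-content assay: after two days of treatment, nuclei were labelled with the DNA dye Hoechst and imaged, and hits were compounds raising the count of nuclei showing high fluorescence intensity.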
KB-3-1 cytotox – kills parental KB-3-1 adenocarcinoma cells; KB-3-1 viability, CellTiter-Glo ATP luminescence, 72 h; Potency, µM (series often up to 46.1 µM), usual class: cytotoxic; 1.4% of 400,000 active; AID 1347075; further: on the % scale 0 is the no-effect control and ±100 the full control effect; nearly all actives have a fitted effect of over 60% in size
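Here the drug-naive KB-3-1 line serves as comparator for MDR sub-line selectivity; cells received compound titrations, 72 h at 37 °C, then CellTiter-Glo readout.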
Numbers without * were called inactive; i = inactive; u = inconclusive; x = no result given; [ ] = another dose, or the depositor's remark. Unless noted, the call rests on the fitted dose curve; in most records, active means well fitted curve in the direction sought with a large enough effect; inconclusive means small, poorly fitted or top-dose-only effect, or another doubt; inactive means no such curve, though single readings can be large; an effect the other way counts as inactive or inconclusive. Potency means the concentration at half of the fitted maximal effect.

SMILES	KB-V1 cytotox	MCF10A rereplic	TSG101-PTAP inh	RGS4 inhibitor	SW480 rerep	KB-3-1 cytotox
CC(=O)O[C@]1(C(C)=O)CC[C@H]2[C@@H]3C=CC4=CC(=O)C=C[C@]4(C)[C@H]3CC[C@@]21C	13µM*	u	-1%	9%	1%	u
COC(=O)c1ccccc1NC(=O)CSc1nnnn1-c1ccc(C)cc1C	i	13µM*	-11%	2%	u	i
O=C(NCc1cccc(F)c1)c1ccccc1NC(=O)c1nsc2ccccc12	i	x	x	2%	x	i
O=C(CCC(=O)N1CCc2ccccc2C1)N1CCN(S(=O)(=O)c2ccccc2)CC1	13µM*	-3%	-5%	5%	0%	i
Cc1ccc(-n2c(SCC(=O)N3CC(=O)Nc4ccccc43)nc3ccccc3c2=O)cc1	18µM*	16%	-3%	0%	12%	u
COc1ccc(OC)c(-n2c(N)c(C(=O)NCC3CCCO3)c3nc4ccccc4nc32)c1 (configuration not stated)	i	8.2µM*	-7%	-27%	16µM*	i
Cc1cc(-c2nnc3n2N=C(c2ccc(-c4ccccc4)cc2)CS3)n[nH]1	i	u	-8%	12%[11.4 µM]	3%	u
COc1cc(C(=O)N2CCN(c3ccc(Nc4ccccc4)nn3)CC2)cc(OC)c1OC	x	x	x	7%	x	x
CCOC(=O)c1ccc(NC(=O)CSc2nc(C)cc(=O)[nH]2)cc1	i	0%	-3%	-15%	-2%	i
CN(C)CC1CC/C(=C\c2ccc(O)cc2)C1=O (configuration not stated)	u	3.3µM*	1%	u	10µM*	u
CCC(C(=O)NC1CCC(C)CC1)n1nc(C)c2sc3ccccc3c2c1=O (configuration not stated)	i	x	x	2%	x	i
COc1ccc2cc3cc(C(=O)NCc4ccc(C)cc4)oc3nc2c1	i	x	x	10%	x	i
COc1ccccc1OCCCn1c(=O)sc2ccccc21	15µM*	15%	-4%	18%	-1%	i
Cn1ncc2c(NCc3ccco3)ncnc21	i	x	x	x	x	i
N#Cc1c(C(F)(F)F)cc(-c2ccc(Cl)c(Cl)c2)nc1SCCN1CCOCC1	u	4.1µM*	x	-16%	16%	i
CCCN1CNc2c(c(=O)[nH]c(=S)n2CCc2cc(OC)cc(OC)c2)C1	x	x	x	6%	x	x
CN(C)c1ccc(N=Nc2ccccc2C(=O)OCC(=O)NCC2CCCCC2)cc1	7.3µM*	18%	-1%	-6%	17%	i
COc1ccc(CNc2nc(SCc3ccc(Cl)cc3)nc3ccccc23)cc1	x	x	x	26%	x	x
CC(=O)c1ccc(-c2cnc3c(NC=O)cc(-c4ccccc4Oc4ccccc4)cn23)cc1	u	x	x	x	x	12µM*
Cc1ccc(Cn2nnc3c(=O)n(CC(=O)N4CCN(c5ccccc5)CC4)cnc32)cc1	5.2µM*	u	-7%	0%	-9%	i
Cc1cccc(CNC(=O)CCCN2C(=O)c3cccnc3Oc3ccccc32)c1	i	x	x	-2%	x	i
Cc1ccccc1CN1C(=O)c2ccccc2S(=O)(=O)c2ccc(C(=O)OCC3CCCO3)cc21 (configuration not stated)	i	x	x	17%	x	i
C=CCC1Cc2c(Br)cccc2C(CC=C)N1 (configuration not stated)	i	0.92µM*	-2%	-20%	-24%	i
CCc1cccc(C)c1NC(=O)c1cc(C)nc2c1c(C)nn2-c1cccc(Cl)c1C	i	x	x	8%	x	i
CC1CCC(NC(=O)C2c3ccccc3C(=O)N2Cc2cccs2)CC1 (configuration not stated)	3.7µM*	-1%	-2%	-3%	1%	i
SMILES	KB-V1 cytotox	MCF10A rereplic	TSG101-PTAP inh	RGS4 inhibitor	SW480 rerep	KB-3-1 cytotox
CCCc1cc(N2CCCC(C(=O)Nc3ccc(OC)cc3OC)C2)n2ncnc2n1 (configuration not stated)	3.7µM*	-5%	-2%	-13%	-2%	u
O=C(NCCc1csc(-c2ccc(C(F)(F)F)cc2)n1)c1ccc(F)c(F)c1	13µM*	x	x	-19%	x	23µM*
COc1ccc2nc3sc(C(=O)Nc4cc(Cl)c(OC)cc4OC)cc3cc2c1	i	x	x	-48%	x	i
CCn1c(SCC(=O)NC2CCCC2)nnc1-c1cccnc1	u	-15%	1%	-1%	-11%	i
C=CCC(O)[C@H](Cc1cnc2ccccc2c1)[C@H](/C=C/CCCC)c1ccccc1 (some centres not stated)	x	x	x	-27%	x	x
Cc1ccc(C2CC(c3ccccc3)=NN2c2ccc(S(N)(=O)=O)cc2)cc1 (configuration not stated)	i	x	x	x	x	u
Cc1ccc(NC(=O)c2ccc(C)c(S(=O)(=O)N3CCCCCC3)c2)cc1	21µM*	x	x	-13%	x	u
O=C(CC1(O)C(=O)N(Cc2ccccc2)c2ccccc21)c1ccncc1 (configuration not stated)	i	u	-4%	-34%	-1%[9.22 µM]	u
COc1cccc(CNC(=O)c2ccc(-n3c(C)cc4c3CCCC4)cc2)c1	u	x	x	0%	x	i
CCN(CC)CCC(c1cc(OC)c(OC)c(OC)c1)c1c(OC)cc(OC)c2c1OC(=O)CC2c1ccc(N(C)C)cc1 (configuration not stated)	x	x	x	12%	x	x
CCN(CC)c1ccc(/C=c2\sc3nc4ccccc4n3c2=O)c(O)c1	i	2.6µM*	u	u	15µM*	u
CC(=O)Nc1ccc(S(=O)(=O)N2CCN(S(=O)(=O)c3ccccc3)CC2)cc1	i	1%	-3%	14%	28%	i
COc1ccccc1-c1nnc(Sc2nc([N+](=O)[O-])nn2C)o1	u	9.2µM*	-5%	2%	u	u
CC(C)(C)N(Cc1ccccc1)C(=O)c1ccc(Br)o1	i	u	0%	6%	4%	i
COc1cc([N+](=O)[O-])ccc1-c1ccc(/C=N\n2cnnc2)o1	i	-5%	-7%	19%	3%	i
